Rows were chosen to be rich in hits. Some 7.9% of all compounds tested hit in one or more screens of this group.
HCV inh: HCV inhibition; Huh7.5.1 HCVcc-Cre infection, luciferase reporter, 44 h; Potency, µM (top dose mostly 41.8 µM), for inactives: at the top dose activity change, negative = inhibition, actives largely listed as inhibitors; 340,000 tested, 3.4% active; AID 651820; active = well fitted inhibition curve with a large enough effect; inconclusive = small, poorly fitted or top-dose-only effect, or another doubt; inactive = no such curve, though single readings can be large or run the other way; also: potency is read from the fitted curve at half-maximal effect
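HCVcc-Cre virus at an moi near 0.5 was added right after compound to cells cultured 4 h from seeding (1,000 cells/well). Luciferase activity was determined 44 h later, 15 min after substrate addition at RT.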
MARV entry inh: inhibitors of Marburg virus binding or cell entry; Marburg virus pseudotyped entry inhibition, cell reporter; AID 540276; Potency, µM (top dose mostly 37.8 µM), inactives show top-dose activity change, negative = inhibition, actives largely listed as inhibitors; 300,000 tested, 1.8% active; calls by dose curve; tested in HEK293 cells; also: potency is read from the fitted curve at half-maximal effect
Lassa entry inh: Lassa virus entry inhibition. Lassa virus pseudotype entry inhibition, cell reporter. AID 540256. 300,000 tested, 1.2% active. Potency, µM (titrated, usually from 37.9 µM), for inactives: top-dose activity change, negative = inhibition, hits mostly inhibitors; calls by dose curve; tested in HEK293 cells; also: potency is read from the fitted curve at half-maximal effect; nearly all actives have a fitted effect of over 50% in size
HCMV inh: blocks human cytomegalovirus replication; HFF cells, HCMV-luciferase reporter, 72 h; active compounds read low; activity change, negative = inhibition, % at 57.5 µM; 410,000 tested, 4.5% active; in the data active = activity change below about -60%; inconclusive = no clear call, values can overlap the other calls; inactive = above about -39%
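After 16 h attachment at 37C, HFF cells received test compound and HCMV-luciferase (1 PFU/cell); reporter luminescence read 72 h later, data normalized against buffer-only and known inhibitor Salinomycin.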
FMDV inh: blocks foot and mouth disease virus | FMDV antiviral cell-based qHTS | Potency, µM (doses to about 57.9 µM), inactives show at the highest dose activity change, negative = inhibition, usual class: inhibitors | 410,000 tested, 1.2% active | AID 1159524; calls by dose curve; tested in HEK293T cells; also: read-out not given here; potency is read from the fitted curve at half-maximal effect; nearly all actives have a fitted effect of over 45% in size
An asterisk follows results filed as active; ? = inconclusive; nt = no result shown; [ ] = remark or other dose. % is scaled to controls: 0 for no effect and ±100 for the full control effect.

SMILES	HCV inh	MARV entry inh	Lassa entry inh	HCMV inh	FMDV inh
C#CCCCON=C1C[C@@H](O)[C@H](O)[C@H]2[C@@H]3C(=O)N(C[C@@H]4CCCO4)C(=O)[C@@H]3CC[C@H]12	nt	4%[14.2 µM]	-11%[14.3 µM]	nt	nt
Cc1cc2cc(CN(Cc3cccs3)C(=S)NCc3ccco3)c(=O)[nH]c2cc1C	11µM*	14µM*	-28%	-1	-29%
COC(=O)c1c(NC(=O)CCS(=O)(=O)c2ccccc2)sc2c1CCN(C)C2	-16%	-3%	0%	-90*	-8%
Cc1ccc(S[C@@H](CCN2CC[C@H](NC(=O)OCc3ccccc3)CCC2=O)c2ccccc2)cc1	13µM*	nt	nt	?	-19%
Cn1cc(S(=O)(=O)NCc2ccc3c(c2)OCO3)c(C(F)(F)F)n1	2%	15%[46.1 µM]	10%[46.1 µM]	1	27%
CC1c2c([nH]c3ccccc23)CCC1C(=O)O (stereo not drawn)	-5%	28%	16%	0	-5%
CC1CC(C)CN(CCCNC(=O)CN2C(=O)COc3ccc(S(=O)(=O)N4CCOCC4)cc32)C1 (stereo not drawn)	5%	nt	nt	0	0%
O=C(Cn1ncc2c3ccccc3n(Cc3ccccc3)c2c1=O)NCCCN1CCCC1=O	-3%	18%[46.1 µM]	-5%[46.1 µM]	-67*	-18%
CN(Cc1cccs1)c1nc(-c2cccnc2)nc2ccccc12	?	?	-17%	-23	32µM*
Cc1cc(Br)c2nc3c(c(C(=O)O)c2c1)CCCCC3	13%	4%	22%	-31	-16%
Cc1ccc2c(c1)C1CN(C)CCC1N2C(=O)CCCN1C(=O)c2cccc3cccc(c23)C1=O (stereo not drawn)	?	7.9µM*	7%	-33	-3%
O=C(NCc1nnc(SCC(=O)N2CCCCC2)o1)c1ccc(F)cc1	8%	6%	5%	-85*	1%
CC(C)c1ccc(CN2C(=O)C(n3ccc4ccccc43)c3cc(Cl)ccc32)cc1 (stereo not drawn)	nt	nt	nt	-76*	nt
COCCOc1ccc(C(F)(F)F)cc1Nc1nc2ccccc2o1	14µM*	15%	-16%	21	2%
Cn1c(Sc2ccccc2Cl)c(C=O)c2ccccc21	3%	-6%	-25%	-10	-5%
C[C@H]1CC[C@H]2C(=O)O[C@H](CO)CN2[C@@H]1c1ccc(Br)cc1	nt	-20%[14.2 µM]	nt	nt	nt
O=C(CSc1nccn1-c1cccc(Cl)c1)Nc1cccc2ccccc12	nt	nt	-19%[46.1 µM]	-63*	-14%
CSc1ccccc1C(=O)C1CCCN(Cc2ccncc2)C1 (stereo not drawn)	?	nt	nt	21	-23%
CCCN1CCN(c2ncc3c(n2)CCN(Cc2ccc(OC)c(OC)c2OC)C3)CC1	nt	nt	?	6	-19%
Cc1cn(C)c(CC(=O)NCc2ccc(F)cc2)c1C(=O)O	nt	nt	?	1	-15%
FC(F)Oc1ccc(-c2csc(NNC3=NCCCCC3)n2)cc1	?	?	?	-16	28µM*
CCc1cc2c(nc1CC)CCN(CC/C(C)=N/OC[C@@H](O)COCc1ccco1)C2	nt	1%[14.2 µM]	nt	nt	nt
CCO[C@H]1OC(C(N)=O)=C[C@@H](C2CC2)[C@@H]1CCCO	19%	nt	nt	nt	-3%
O=C(Nc1cccc(Cl)c1)c1cccc(Oc2ccc([N+](=O)[O-])cc2Cl)c1	?	-29%	-6%	-89*	?
O=C(COc1ccccc1)NC(=S)Nc1cccc(NC(=O)c2ccccc2Cl)c1	13%	14%	14%	-64*	17%
SMILES	HCV inh	MARV entry inh	Lassa entry inh	HCMV inh	FMDV inh
CC(=O)Nc1ccc(S(=O)(=O)N(C)c2ccc(OCCOc3ccccc3F)cc2)cc1	10µM*	1%	-19%	0	-10%
N#C/C(=C\c1cccc([N+](=O)[O-])c1)c1nnc2n1CCCCC2	0%	?	-10%	-69*	-15%
CN1C2CCC1CC(OC(c1ccccc1)c1ccc(Cl)cc1)C2 (stereo not drawn)	nt	3.2µM*	nt	?	nt
NC(=O)c1ccc(SCC(=O)OCC(=O)N2CCN(C(=O)c3ccco3)CC2)c([N+](=O)[O-])c1	28%	-2%	3%	7	-2%
Cc1cc(C)nc(N2C(=O)CC(Cc3ccc(Cl)cc3)C2=O)n1 (stereo not drawn)	7%	9%[46.1 µM]	-15%	-101*	-13%
Cc1cccc(-n2ncc3c(N(C)C4CCCCC4)ncnc32)c1	6%	nt	nt	-78*	18µM*
CC(C)OC(=O)CSc1nnc(-c2ccc(O)cc2)n1Cc1ccccc1	2%	12%[46.1 µM]	-19%	-35	-8%
CS(=O)(=O)Nc1ccc(C2=NN(S(=O)(=O)c3ccc(F)cc3)C(c3ccco3)C2)cc1 (stereo not drawn)	-23%	nt	nt	-3	?
O=S1(=O)CC(N2CCCCC2)CN1C1CCCCC1 (stereo not drawn)	nt	nt	nt	14	-9%
CCO[C@H]1OC(C(=O)NCc2ccccc2)=C[C@@H](c2ccc3c(c2)OCO3)[C@@H]1CCCO	-24%	nt	nt	-68*	-15%
O=c1cc(-c2cc3ccccc3o2)c2cc(O)ccc2o1	?	3%[46.1 µM]	-21%[46.1 µM]	nt	-4%
CCCNC(=O)Cn1nc(-c2ccccc2OC)ccc1=O	nt	nt	nt	2	-24%
N#Cc1ncc(-c2ccc3c(c2)OCCOCCOCCOCCO3)nc1C#N	-9%	?	?	-73*	40µM*
O=C(c1cc(-c2ccc(Br)cc2)on1)N1CCCC1	6%	-1%[46.1 µM]	?	54	-28%
Cc1ccc(OCC(=O)Nc2ccc(Cl)c(-c3nc4ncccc4o3)c2)c(C)c1	nt	nt	?	-20	-25%
CCNc1ncc2nc(-c3ccc(Cl)cc3)c(=O)n(C3CC3)c2n1	nt	nt	nt	nt	2%
Cc1sc2ncnc(NCC(c3ccco3)N(C)C)c2c1C (stereo not drawn)	?	-4%	-11%	-4	-24%
C[C@H]1CCC[C@H](O)CCCCCc2cc(O)cc(O)c2C(=O)O1	-83%	-1%	nt	-98*	11µM*
CC1CCC[C@H](O)CCCCCc2cc(O)cc(O)c2C(=O)O1 (stereo partly drawn)	1%[8.37 µM]	-29%	1%	?	35µM*
Cc1[nH]nc(C(=O)NN=Cc2ccccc2Cl)c1N=NN(C)C	-15%	?	?	135	25%
COc1ccc(-c2cc(-c3cc(C)ccc3O)[nH]n2)cc1	3.5µM*	?	?	-35	14%
COC1=C(OC)C(=O)c2ccccc2C1=O	nt	?	21µM*	nt	nt
CCOc1ccc(N(C(=O)c2ccc(Cl)cc2)S(=O)(=O)c2ccc3c(c2)n(C)c(=O)n3C)cc1	nt	6%[46.1 µM]	-12%[46.1 µM]	1	-4%
COc1ccc(S(=O)(=O)n2ccnc2)cc1C(C)(C)C	nt	-5%[46.1 µM]	1%[46.1 µM]	16	38%
COc1ccc(OC)c2c1C(=O)c1ccccc1C2=O	-14%	0%	-10%	19	-3%
COc1ccc(C2CC(=O)c3c([nH]c(C(=O)OCc4ccccc4)c3C)C2)cc1OC (stereo not drawn)	nt	-12%[46.1 µM]	-1%[46.1 µM]	-8	?

Screening data as filed in PubChem BioAssay.
